The results in this text go back to ChEMBL document CHEMBL1961873, “Compounds: GSK PKIS; Assays: Nanosyn kinase panel” (2012).

The subject of assay [1] is Tyrosine-protein kinase ABL1 (Homo sapiens), P00519 [T315I]. To be noted: at 1 µM.
Assay [2] deals with Tyrosine-protein kinase ABL1 (Homo sapiens), P00519 [Y253F]. To be noted: at 0.1 µM.
Assay [3] has the same test system. To be noted: at 1 µM.
Assay [4] concerns the target Tyrosine-protein kinase ABL1 (Homo sapiens) (UniProt P00519). To be noted: at 0.1 µM.
Assay [5] has the same target. To be noted: at 1 µM.
For assay [6], the target named is ALK tyrosine kinase receptor (Homo sapiens) (UniProt Q9UM73). To be noted: at 0.1 µM.
ALK tyrosine kinase receptor (Homo sapiens), sequence (Q9UM73 19-1620 limits assumed): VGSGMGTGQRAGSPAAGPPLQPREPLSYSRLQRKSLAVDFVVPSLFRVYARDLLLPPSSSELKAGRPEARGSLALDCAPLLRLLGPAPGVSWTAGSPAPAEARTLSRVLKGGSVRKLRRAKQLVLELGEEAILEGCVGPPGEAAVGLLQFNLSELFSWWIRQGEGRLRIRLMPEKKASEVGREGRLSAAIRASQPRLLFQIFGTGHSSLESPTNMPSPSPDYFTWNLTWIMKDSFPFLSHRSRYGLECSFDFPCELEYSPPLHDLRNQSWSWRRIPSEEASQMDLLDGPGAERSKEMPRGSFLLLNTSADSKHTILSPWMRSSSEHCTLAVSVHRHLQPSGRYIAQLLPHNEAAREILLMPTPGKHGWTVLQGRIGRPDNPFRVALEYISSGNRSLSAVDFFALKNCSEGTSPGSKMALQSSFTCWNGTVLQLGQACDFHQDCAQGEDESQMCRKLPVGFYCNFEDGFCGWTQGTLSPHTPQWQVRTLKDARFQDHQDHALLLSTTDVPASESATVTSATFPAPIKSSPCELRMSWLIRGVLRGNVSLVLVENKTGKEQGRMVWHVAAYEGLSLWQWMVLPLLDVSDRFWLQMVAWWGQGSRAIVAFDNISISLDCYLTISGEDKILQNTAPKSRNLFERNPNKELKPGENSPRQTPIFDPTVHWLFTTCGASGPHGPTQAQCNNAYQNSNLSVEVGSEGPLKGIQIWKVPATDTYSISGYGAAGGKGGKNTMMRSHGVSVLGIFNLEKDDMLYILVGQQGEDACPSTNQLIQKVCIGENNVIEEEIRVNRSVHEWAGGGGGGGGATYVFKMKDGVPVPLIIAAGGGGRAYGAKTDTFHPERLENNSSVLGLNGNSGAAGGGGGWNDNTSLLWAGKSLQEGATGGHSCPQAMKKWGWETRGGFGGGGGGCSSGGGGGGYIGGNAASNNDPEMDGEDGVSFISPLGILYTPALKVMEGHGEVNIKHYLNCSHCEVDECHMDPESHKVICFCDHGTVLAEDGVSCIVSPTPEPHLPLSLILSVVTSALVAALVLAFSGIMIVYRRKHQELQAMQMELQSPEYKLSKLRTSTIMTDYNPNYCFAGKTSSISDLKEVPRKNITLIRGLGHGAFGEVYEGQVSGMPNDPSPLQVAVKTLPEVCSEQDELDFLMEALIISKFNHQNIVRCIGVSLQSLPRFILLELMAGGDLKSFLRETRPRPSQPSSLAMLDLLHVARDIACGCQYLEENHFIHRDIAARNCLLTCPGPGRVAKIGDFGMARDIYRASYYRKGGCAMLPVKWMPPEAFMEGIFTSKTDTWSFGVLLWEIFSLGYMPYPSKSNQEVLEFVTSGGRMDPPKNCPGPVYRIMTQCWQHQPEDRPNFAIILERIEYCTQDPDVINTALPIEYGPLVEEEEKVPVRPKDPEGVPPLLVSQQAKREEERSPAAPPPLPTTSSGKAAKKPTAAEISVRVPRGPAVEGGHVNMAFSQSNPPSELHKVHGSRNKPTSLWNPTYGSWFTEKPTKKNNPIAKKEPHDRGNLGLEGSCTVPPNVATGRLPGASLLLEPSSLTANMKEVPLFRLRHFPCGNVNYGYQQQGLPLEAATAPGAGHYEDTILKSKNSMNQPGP
For assay [7] the target is unchanged. To be noted: at 1 µM.
For assay [8], the target named is Tyrosine-protein kinase ABL2 (Homo sapiens) (UniProt P42684). To be noted: at 0.1 µM.
Tyrosine-protein kinase ABL2 (Homo sapiens), sequence (P42684 whole entry): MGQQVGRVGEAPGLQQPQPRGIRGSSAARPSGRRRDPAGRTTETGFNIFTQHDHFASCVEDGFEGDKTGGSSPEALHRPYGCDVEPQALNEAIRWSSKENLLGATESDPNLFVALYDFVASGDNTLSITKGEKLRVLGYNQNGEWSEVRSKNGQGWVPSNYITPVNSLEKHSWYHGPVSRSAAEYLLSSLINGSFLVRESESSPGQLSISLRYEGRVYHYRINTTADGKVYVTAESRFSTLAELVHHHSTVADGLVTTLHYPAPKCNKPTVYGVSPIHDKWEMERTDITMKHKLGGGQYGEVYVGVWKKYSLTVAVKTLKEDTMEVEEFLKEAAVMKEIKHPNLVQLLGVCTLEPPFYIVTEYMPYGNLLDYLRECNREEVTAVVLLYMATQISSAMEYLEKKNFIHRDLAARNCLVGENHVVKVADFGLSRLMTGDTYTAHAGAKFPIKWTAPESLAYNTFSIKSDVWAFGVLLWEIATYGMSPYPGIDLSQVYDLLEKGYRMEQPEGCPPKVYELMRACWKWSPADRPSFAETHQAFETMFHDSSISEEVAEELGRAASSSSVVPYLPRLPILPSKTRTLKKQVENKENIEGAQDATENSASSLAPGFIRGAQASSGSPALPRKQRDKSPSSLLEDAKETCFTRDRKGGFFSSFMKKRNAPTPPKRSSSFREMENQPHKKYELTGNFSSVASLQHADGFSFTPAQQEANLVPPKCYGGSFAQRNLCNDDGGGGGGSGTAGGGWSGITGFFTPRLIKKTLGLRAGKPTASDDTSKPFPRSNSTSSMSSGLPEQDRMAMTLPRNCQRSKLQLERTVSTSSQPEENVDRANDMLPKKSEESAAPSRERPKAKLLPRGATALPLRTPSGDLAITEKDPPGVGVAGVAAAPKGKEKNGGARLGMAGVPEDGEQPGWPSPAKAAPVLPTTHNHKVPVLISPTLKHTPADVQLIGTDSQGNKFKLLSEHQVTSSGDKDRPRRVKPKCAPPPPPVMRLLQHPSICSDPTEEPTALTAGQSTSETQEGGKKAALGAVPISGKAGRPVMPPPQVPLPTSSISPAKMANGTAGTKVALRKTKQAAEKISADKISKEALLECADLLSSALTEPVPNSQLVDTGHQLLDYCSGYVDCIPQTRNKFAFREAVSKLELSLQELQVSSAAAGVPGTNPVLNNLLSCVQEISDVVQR
The target is the same in assay [9]. To be noted: at 1 µM.
Assay [10] addresses Tyrosine-protein kinase receptor UFO (Homo sapiens) (UniProt P30530). To be noted: at 0.1 µM.
The target is the same in assay [11]. To be noted: at 1 µM.
Assay [12] has as its target Tyrosine-protein kinase Blk (Homo sapiens) (UniProt P51451). To be noted: at 0.1 µM.
Assay [13] has the same target. To be noted: at 1 µM.
For assay [14], the target named is T1, Cytoplasmic tyrosine-protein kinase BMX (Homo sapiens) (UniProt P51813).
T1 sequence (whole entry): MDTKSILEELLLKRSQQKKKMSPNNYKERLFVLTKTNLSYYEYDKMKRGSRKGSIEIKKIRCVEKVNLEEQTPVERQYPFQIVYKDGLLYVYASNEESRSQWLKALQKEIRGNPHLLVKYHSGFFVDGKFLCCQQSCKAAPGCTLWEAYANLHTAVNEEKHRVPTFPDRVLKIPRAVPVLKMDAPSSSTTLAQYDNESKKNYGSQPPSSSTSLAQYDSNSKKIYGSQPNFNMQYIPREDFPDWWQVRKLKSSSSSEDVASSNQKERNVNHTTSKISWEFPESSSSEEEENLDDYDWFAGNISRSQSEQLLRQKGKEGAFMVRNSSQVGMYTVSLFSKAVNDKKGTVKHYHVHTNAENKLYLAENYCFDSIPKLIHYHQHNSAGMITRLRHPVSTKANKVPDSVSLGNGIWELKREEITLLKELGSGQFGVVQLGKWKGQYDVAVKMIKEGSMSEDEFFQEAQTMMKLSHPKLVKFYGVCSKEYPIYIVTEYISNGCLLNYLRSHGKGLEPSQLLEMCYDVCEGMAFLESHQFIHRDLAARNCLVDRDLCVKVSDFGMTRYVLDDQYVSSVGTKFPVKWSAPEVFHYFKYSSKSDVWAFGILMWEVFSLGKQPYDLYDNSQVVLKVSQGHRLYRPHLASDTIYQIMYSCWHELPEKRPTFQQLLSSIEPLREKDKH
To be noted: at 0.1 µM.

Assay [15] addresses T1, Cytoplasmic tyrosine-protein kinase BMX (Homo sapiens). To be noted: at 1 µM.
Assay [16] has as its target Protein-tyrosine kinase 6 (Homo sapiens) (UniProt Q13882). To be noted: at 0.1 µM.
The target is the same in assay [17]. To be noted: at 1 µM.
Assay [18] addresses Tyrosine-protein kinase BTK (Homo sapiens) (UniProt Q06187). To be noted: at 0.1 µM.
Assay [19] has the same target. To be noted: at 1 µM.
In assay [20] the target is Tyrosine-protein kinase CSK (Homo sapiens) (UniProt P41240). To be noted: at 0.1 µM.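 Note: value given is the averaged percent inhibition of CSK kinase activity, from the GSK PKIS kinase inhibitor set screening panel.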
Tyrosine-protein kinase CSK (Homo sapiens), sequence (P41240 2-450 limits assumed): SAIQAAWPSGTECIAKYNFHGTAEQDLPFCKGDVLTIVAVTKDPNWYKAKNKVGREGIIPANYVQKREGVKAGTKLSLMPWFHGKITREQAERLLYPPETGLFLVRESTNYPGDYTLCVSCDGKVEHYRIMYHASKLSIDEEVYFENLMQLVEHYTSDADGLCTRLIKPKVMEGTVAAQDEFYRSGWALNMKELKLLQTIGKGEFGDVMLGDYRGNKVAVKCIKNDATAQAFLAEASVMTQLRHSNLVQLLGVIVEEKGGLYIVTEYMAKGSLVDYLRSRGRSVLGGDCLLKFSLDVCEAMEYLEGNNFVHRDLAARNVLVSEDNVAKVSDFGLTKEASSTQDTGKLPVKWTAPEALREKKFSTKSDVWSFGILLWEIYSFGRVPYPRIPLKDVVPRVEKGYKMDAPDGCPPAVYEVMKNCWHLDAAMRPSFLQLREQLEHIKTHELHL

Tyrosine-protein kinase BTK (Homo sapiens), sequence (Q06187 whole entry): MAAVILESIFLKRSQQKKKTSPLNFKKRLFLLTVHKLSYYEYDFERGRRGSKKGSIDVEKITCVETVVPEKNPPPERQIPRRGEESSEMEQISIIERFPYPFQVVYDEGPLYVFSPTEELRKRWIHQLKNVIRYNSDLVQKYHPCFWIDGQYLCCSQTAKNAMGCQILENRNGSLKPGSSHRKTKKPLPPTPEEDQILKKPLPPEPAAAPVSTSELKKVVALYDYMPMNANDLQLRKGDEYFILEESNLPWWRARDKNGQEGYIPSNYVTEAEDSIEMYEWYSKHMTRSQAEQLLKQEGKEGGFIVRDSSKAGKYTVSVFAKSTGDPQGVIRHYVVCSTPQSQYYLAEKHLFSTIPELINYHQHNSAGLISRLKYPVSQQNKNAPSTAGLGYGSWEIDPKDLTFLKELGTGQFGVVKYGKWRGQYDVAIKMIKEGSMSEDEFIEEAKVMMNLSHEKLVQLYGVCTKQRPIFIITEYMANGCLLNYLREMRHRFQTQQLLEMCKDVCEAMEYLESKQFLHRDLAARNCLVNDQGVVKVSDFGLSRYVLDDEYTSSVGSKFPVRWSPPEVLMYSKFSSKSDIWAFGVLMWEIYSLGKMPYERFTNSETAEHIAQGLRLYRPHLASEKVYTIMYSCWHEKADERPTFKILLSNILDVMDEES
Tyrosine-protein kinase receptor UFO (Homo sapiens), sequence (P30530 whole entry): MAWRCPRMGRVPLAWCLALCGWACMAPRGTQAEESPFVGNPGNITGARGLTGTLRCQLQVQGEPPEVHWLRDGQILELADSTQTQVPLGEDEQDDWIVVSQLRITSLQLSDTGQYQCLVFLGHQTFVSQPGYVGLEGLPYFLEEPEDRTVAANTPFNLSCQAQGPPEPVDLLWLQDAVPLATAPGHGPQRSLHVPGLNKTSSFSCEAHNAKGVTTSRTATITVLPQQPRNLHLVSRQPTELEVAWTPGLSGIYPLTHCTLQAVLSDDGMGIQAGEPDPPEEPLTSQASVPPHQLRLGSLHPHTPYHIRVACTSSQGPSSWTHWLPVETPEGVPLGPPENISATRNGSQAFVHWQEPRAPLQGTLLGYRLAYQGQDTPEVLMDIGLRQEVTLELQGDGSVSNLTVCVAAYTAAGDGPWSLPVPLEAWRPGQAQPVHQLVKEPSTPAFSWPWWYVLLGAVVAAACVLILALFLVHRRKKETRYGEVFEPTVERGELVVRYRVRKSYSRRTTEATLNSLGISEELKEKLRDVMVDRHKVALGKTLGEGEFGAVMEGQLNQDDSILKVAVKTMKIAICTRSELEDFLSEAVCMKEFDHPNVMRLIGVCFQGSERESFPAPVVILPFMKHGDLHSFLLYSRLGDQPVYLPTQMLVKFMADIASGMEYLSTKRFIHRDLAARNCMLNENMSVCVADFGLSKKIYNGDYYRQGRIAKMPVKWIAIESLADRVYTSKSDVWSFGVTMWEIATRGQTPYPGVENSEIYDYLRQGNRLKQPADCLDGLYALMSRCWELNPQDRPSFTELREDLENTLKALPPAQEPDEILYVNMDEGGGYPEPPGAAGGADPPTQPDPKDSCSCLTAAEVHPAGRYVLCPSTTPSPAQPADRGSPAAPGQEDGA

What is called inhibition is the drop in the measured response relative to a control, in per cent. With `CCc1nccc2c1nc(-c1nonc1N)n2CC`, the inhibition in assay [1] is -0.14%; in assay [2] it was 2.18%; in assay [3], 2.26%; in [4], 1.88%; in [5], 7.3%; in assay [6], 0.99%. Further, the inhibition in assay [7] was 0.3%; in assay [8], 2.12%; in [9], 9.26%; in [10], -0.45%; in assay [11], 2.17%; in assay [12], 0.44%. The inhibition was 1.64% in [13]; -1.94% in assay [14]; 2.51% in assay [15]; -3.14% in assay [16]; -0.37% in assay [17]; -0.56% in [18]. For the same compound, the inhibition came out at 0.41% in [19] and 1.3% in assay [20].
With `Fc1ccc(-c2ncn(C3CCNCC3)c2-c2ccnc(Oc3ccc4c(c3)OCO4)n2)cc1`, the inhibition turned out to be 3.48% in assay [1]; 4.71% in assay [2]; 4.75% in assay [3]; 5.17% in assay [4]; 9.1% in assay [5]; 4.91% in assay [6]. For the same compound, the inhibition in [7] is 6.26%; in assay [8], 5.06%; in assay [9], 9%; in assay [10], -7.21%; in assay [11], -5.79%; in [12], 4.26%. In addition, the inhibition was 5.32% in assay [13]; 5.5% in [14]; 5.87% in [15]; 4.19% in assay [16]; 5.5% in assay [17]; -0.46% in [18]. Also, the values for the inhibition in [19] and in assay [20] were 0.77% and 3.85%, respectively.
For the compound `Cc1ccc(NC(=O)c2ccoc2)cc1-c1ccc(C(=O)NCC2CC2)cc1`, the inhibition is 1.92% in [1]; 1.38% in [2]; -0.92% in assay [3]; 1.09% in assay [4]; 1.49% in assay [5]; 1.85% in assay [6]. In addition, the inhibition is 4.11% in assay [7]; 2.28% in assay [8]; 2.36% in assay [9]; -3.64% in [10]; -2.93% in assay [11]; 1.47% in assay [12]. Further, the inhibition in assay [13] came to 3.07%; in [14], 3.34%; in [15], 1.66%; in assay [16], 0.58%; in [17], 4.58%; in [18], 0.36%. The values for the inhibition in assay [19] and in assay [20] were 0.35% and 1.61%, respectively.
`C#Cc1cccc(Nc2ncnc3ccc(OCCCCNCCS(C)(=O)=O)cc23)c1`: the inhibition stood at 19.4% in assay [1]; 8.28% in assay [2]; 24.9% in [3]; 8.05% in assay [4]; 26.8% in assay [5]; 3.38% in assay [6]. In addition, the inhibition in assay [7] was 31.9%; in assay [8], 5.87%; in assay [9], 14.8%; in [10], -8.14%; in assay [11], -7.98%; in assay [12] it was 2.28%. The inhibition was 3.96% in assay [13]; 3.24% in [14]; 5.57% in assay [15]; 6.2% in assay [16]; 10.2% in [17]; -3.76% in assay [18]. Also, the inhibition in [19] was 1.2%; in assay [20] it was 3.24%.
Regarding `N#Cc1ccc(Oc2nccc(-c3c(-c4ccc(F)cc4)ncn3C3CCNCC3)n2)cc1`, the inhibition in assay [1] came out at 5.17%; in assay [2], 2.11%; in [3], 5.93%; in assay [4] it was 3.72%; in assay [5], 5.42%; in assay [6], 3.58%. In addition, the inhibition in assay [7] was 5.33%; in [8], 1.9%; in assay [9] it was 6.94%; in assay [10] it was -5.46%; in [11], -3.22%; in assay [12] it was 2.21%. The inhibition in assay [13] is 3.73%; in assay [14], 3.25%; in assay [15] it was 4.26%; in assay [16], 4.1%; in [17], 4.81%; in assay [18] it was -1.09%. For the same compound, the inhibition was 0.54% in assay [19] and 0.79% in assay [20].
With `Nc1nccc(-c2c(-c3ccc(F)cc3)ncn2C2CCC(O)CC2)n1` (stereo not given), the inhibition in assay [1] is 42.7%; in assay [2] it was 1.83%; in assay [3], 24.4%; in assay [4] it was 1.2%; in assay [5], 36.8%; in assay [6], -2.24%. Further, the inhibition in [7] stood at 2.88%; in [8], 0.37%; in assay [9], 30.3%; in assay [10], 2.47%; in [11], 6.29%; in [12] it was 0.25%. Also, the inhibition in assay [13] is 5.98%; in assay [14], -2.32%; in assay [15], 3.78%; in assay [16], 1.95%; in [17] it was 14%; in assay [18], -0.78%. Also, the inhibition in [19] was 1.08%; in [20], -1.06%.
For the compound `COc1ccc2cc(-c3c(-c4ccncc4)nc(-c4ccc([S+](C)[O-])cc4C)n3C)ccc2c1` (stereo not given), the inhibition was 54.5% in [1]; 1.98% in assay [2]; 16% in assay [3]; 2.56% in [4]; 15.7% in assay [5]; -0.66% in [6]. Further, the inhibition in assay [7] is 2.15%; in assay [8], 5.58%; in assay [9] it was 12.1%; in assay [10], 1.01%; in assay [11], 1.82%; in assay [12] it was -0.17%. Besides, the inhibition in [13] was 4.39%; in assay [14], 0.28%; in assay [15], 0.8%; in assay [16], 24.7%; in assay [17] it was 81.2%; in [18], -0.17%. Also, the inhibition in assay [19] is 0.66%; in assay [20] it was -0.71%.
